# In all, about 290,000 compounds went through this assay and about 3,000 (1%) were called active. The sample holds actives, similar compounds and a random draw of the others, so the mix is not that of the screen. How the calls were made is not given here.
# Target: Polyadenylate-binding protein 1 (Homo sapiens) (UniProt P11940)
# Assay: blockers of PABP interaction with poly(A) – biochemical, fluorescence polarization, uHTS, primary screen (AID 2014);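 further: calls also rest on retests at 20 µM and on dose response follow-up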
# Conditions: PABP-poly(A) RNA binding, stronger effect = higher value
# Polyadenylate-binding protein 1 (Homo sapiens), sequence (P11940 whole entry, looked up): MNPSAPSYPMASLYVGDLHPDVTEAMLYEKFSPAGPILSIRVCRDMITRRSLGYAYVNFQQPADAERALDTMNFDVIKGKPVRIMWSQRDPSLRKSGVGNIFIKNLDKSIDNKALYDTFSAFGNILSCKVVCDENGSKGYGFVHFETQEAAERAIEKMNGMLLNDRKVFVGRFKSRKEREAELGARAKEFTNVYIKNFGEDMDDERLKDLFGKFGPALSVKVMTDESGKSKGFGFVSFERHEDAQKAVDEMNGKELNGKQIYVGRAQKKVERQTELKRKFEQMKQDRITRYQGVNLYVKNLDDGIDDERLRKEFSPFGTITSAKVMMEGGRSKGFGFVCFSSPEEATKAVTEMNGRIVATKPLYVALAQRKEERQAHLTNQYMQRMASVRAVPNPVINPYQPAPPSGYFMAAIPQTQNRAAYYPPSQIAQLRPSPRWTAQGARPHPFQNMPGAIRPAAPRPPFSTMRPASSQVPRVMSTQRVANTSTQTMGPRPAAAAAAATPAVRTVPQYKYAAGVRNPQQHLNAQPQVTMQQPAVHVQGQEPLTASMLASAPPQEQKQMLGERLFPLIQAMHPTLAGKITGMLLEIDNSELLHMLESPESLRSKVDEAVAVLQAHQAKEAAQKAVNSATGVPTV
Structure (SMILES),inhibition (at 35 µM),"inhibition (confirmation repeats, at 20 µM)"
CCOc1cc(CN2CCCC(CO)(Cc3ccc(F)cc3F)C2)ccc1OC (stereo not given),4.9% (inactive),
O=C(Cc1ccccc1)n1nc(-c2ccccc2)nc1NCc1ccco1,-0.2% (inactive),
CCOC(=O)C1(Cc2ccccc2C)CCCN(C(=O)CCc2c(C)noc2C)C1 (stereo not given),2.2% (inactive),
CCOC(=O)C1(CCOc2ccccc2)CCN(Cc2cc(OC)cc(OC)c2)CC1,10.8% (inactive),
CC(C)(C)OC(=O)NC(Cc1ccccc1)C(=O)NC(CSC1CCCCO1)C(=O)NN (stereo not given),1.1% (inactive),
Cn1cccc1/C=C1\SC(=O)N(CC(=O)Nc2ccc(F)cc2)C1=O,2.5% (inactive),
O=c1nc2s/c(=C\c3ccco3)c(=O)n2nc1Cc1ccccc1,75.7% (active),
Cc1cnc(C)c(N2CCN(C(=O)C3CCC(=O)N(CCc4cccc(F)c4)C3)CC2)n1 (stereo not given),4.1% (inactive),
Cc1ccc2c(cnn2C(=O)CCC(=O)NC2CCCC2)c1,-2.1% (inactive),
CN1/C(=C\C(=O)c2oc3ccccc3c2N)C(C)(C)c2ccccc21,15.4% (inactive),
O=C(CSCc1ccccc1)N1CCc2ccccc21,2.2% (inactive),
COc1ccc(N2CCN(C(=S)Nc3ccc(S(N)(=O)=O)cc3)CC2)cc1,-0.4% (inactive),
O=C(COc1ccc([N+](=O)[O-])cc1)Nc1ccc(N2CCCC2)cc1,7% (inactive),
CCCCC1=CC2=CC(=O)C(C)(OC(=O)CC)C(=O)C2=CN1CCCOC(C)C (stereo not given),34.8% (active),51.1%
Cc1cc(C)n(Cc2cnc(N3CCOCC3)s2)n1,55% (active),89.9%
O=c1ccn(Cc2ccccc2Cl)cc1,7.8% (inactive),
CCSc1nnc(NC(=O)c2ccc(C)cc2)s1,-4.4% (inactive),
CCn1c(=O)c2ccccc2n(CC(=O)N2CCCc3ccccc32)c1=O,-1.4% (inactive),
Cc1cc(=O)[nH]c(SCc2cc(Cl)ccc2OC(F)F)n1,0.2% (inactive),
Cc1c(C)c(C)c2[nH]c(=S)[nH]c2c1C,9.8% (inactive),
CCN(CC)c1ccc(/C=N/NC(=O)c2cnccn2)c(O)c1,-7.1% (inactive),
COc1ccc(OC)c(-n2nnnc2SCC(=O)Nc2cc(C)ccc2OC)c1,2.6% (inactive),
COc1ccc(NC(=O)NN2CCN(C)CC2)c(OC)c1,-2.5% (inactive),
O=C1CC(c2ccccc2)C(=O)N1c1cccc(O)c1 (stereo not given),-5.5% (inactive),

Structure (SMILES),inhibition (at 35 µM),"inhibition (confirmation repeats, at 20 µM)"
CCCn1c(C)cc(/C=C(\C#N)C(=O)OCC(=O)Nc2cc(OC)c(OC)c(OC)c2)c1C,-0.7% (inactive),
Oc1ccc(N=Cc2sc3ccccc3c2Cl)cc1,-14% (active),68.6%
COc1cccc(Nc2ncccc2C(=O)O)c1,11.9% (inactive),
Oc1ccc(C2Nc3cccc4cccc(c34)N2)cc1,69.2% (active),
Cc1nc(N2CCOCC2)sc1C(=O)NN,18.5% (inactive),
Cn1ncc(Br)c1C(=O)NC1CCCC1,2.8% (inactive),
CCCSc1nc(NCc2ccco2)c2c3c(sc2n1)COC(C)(CC)C3 (stereo not given),9.5% (inactive),
O=Cc1cn(-c2ccccc2)nc1-c1ccccn1,-6.6% (inactive),
Cc1c(-c2cccc(Cl)c2)nc2ccccc2c1C(=O)OCC(=O)N(C)C1CCS(=O)(=O)C1 (stereo not given),6.7% (inactive),
O=C(Cc1cccs1)Nc1ccc([N+](=O)[O-])cc1,2.1% (inactive),
COC(=O)C1(C)NC(c2ccc(F)cc2)C2C(=O)N(c3ccccc3)C(=O)C21 (stereo not given),10.8% (inactive),
COC(=O)c1cccc(N(C(=O)CNC(=O)c2cccs2)C(C(=O)NCC2CCCO2)c2ccc(OC)c(OC)c2)c1 (stereo not given),1% (inactive),
O=C(NC1CCCC1)C1CC(=O)N(c2ccc(F)cc2)C1 (stereo not given),-2.5% (inactive),
COCC(=O)N1CCc2ccc(NC(=O)c3ccccc3Cl)cc2C1,9.8% (inactive),
COc1ccc(C(C)=O)cc1CSc1nc2nc(C)cc(C)n2n1,-7.3% (inactive),
CCSc1nc(O)c(C(c2cccc(OC)c2)c2c(O)nc(SCC)[nH]c2=O)c(=O)[nH]1,8.4% (inactive),
CCN(CC(=O)NCc1cccs1)C(=O)c1ccccc1F,-8.7% (inactive),
CS(=O)(=O)c1ccc2c(c1)SC1=NC(=O)/C(=C/c3ccco3)C(=N)N12,91% (active),
COc1ccc(C(=O)NC2=NCCS2)c(OC)c1,-7.6% (inactive),
Cc1ccc(C(=O)NCC(=O)NCc2cc(=O)n(C)c(=O)n2C)cc1,1.4% (inactive),
Cc1c(CC(=O)NCCCCCC(=O)O)c(=O)oc2cc3occ(-c4ccccc4)c3cc12,15.4% (inactive),
CCN1CCN(CCNC(=O)c2ccc(/C=C3/Sc4ccccc4N(Cc4cccc(C)c4)C3=O)cc2)CC1,60.2% (active),75.8%
Cc1cc(/C=C2/SC(=O)N(CC(=O)N3CCCC3)C2=O)c(C)n1C,19.7% (inactive),
O=C1NC(c2cccc(Cl)c2)Nc2ccccc21 (stereo not given),-16.8% (inactive),

Structure (SMILES),inhibition (at 35 µM),"inhibition (confirmation repeats, at 20 µM)"
COCCCNC(=O)Cc1ccc(-n2c(C)nc3cccnc32)cc1,36% (inactive),12%
CN(C)CCCNC(=S)N1CCC(c2nc3ccccc3[nH]2)CC1,-6% (inactive),
CN(C(=O)COC(=O)c1nc(Cl)ccc1Cl)C1CCS(=O)(=O)C1 (stereo not given),1.3% (inactive),
Cc1c(CCC(=O)O)c(=O)oc2cc3occ(-c4ccccc4)c3cc12,32.6% (inactive),
O=C(CCCN1CCc2[nH]c3ccc(F)cc3c2C1)c1ccc(F)cc1,-1.4% (inactive),
CC(=O)N1CCSc2ccc(S(=O)(=O)N3CCC(C)CC3)cc21,0% (inactive),
CC1CCN(C(=O)c2ccc3c(=O)n4c(nc3c2)CCCCC4)CC1,3.8% (inactive),
O=C(CN1C2=NCCN2c2ccccc21)c1cccs1,88.7% (active),105%
COc1cc(/C=C(\C#N)C(=O)Nc2ccc3ccccc3c2)c([N+](=O)[O-])cc1OC,-2.3% (active),70.5%
COCc1ccc(CN2CCC(Oc3ccc(C(=O)NCc4ccccn4)cc3)CC2)o1,-1.3% (inactive),
CN(C(=O)COC(=O)c1cc(-c2ccco2)nc2ccccc12)C1CCS(=O)(=O)C1 (stereo not given),77.7% (active),
COC(=O)c1cnn2c(C(F)(F)F)cc(-c3ccco3)nc12,23.9% (inactive),
CCOc1ccccc1/C=c1\sc2nc(-c3ccco3)nn2c1=O,53% (active),
COc1ccc(C)cc1-n1nnnc1SCC(=O)c1cc(C)n(Cc2ccco2)c1C,51.1% (active),
Cc1cccc(C)c1N1C(=O)CN(Cc2ccccc2)C1=S,8.2% (inactive),
O=C1CC(NNc2ccccc2)C(=O)N1c1cccc(Cl)c1 (stereo not given),-2.5% (inactive),
CCOc1ccc(NC(=O)c2cccc3c2C(=O)N(CC2CCCO2)C3)cc1 (stereo not given),-7.6% (inactive),
Clc1ccccc1CSc1nnc(-c2ccco2)c(-c2ccco2)n1,82.6% (active),87.4%
COc1ccc(C(=O)CSc2nnc(COc3ccccc3)n2Cc2ccco2)cc1,-8.1% (inactive),
COc1cc(NC(=O)C2=C(C)OCCS2)c(Cl)cc1C(=O)NCCN1CCN(C)CC1,-8% (inactive),
COc1cccc(/C=C2/SC(=S)N(CC(=O)NC3C=CS(=O)(=O)C3)C2=O)c1 (stereo not given),8.2% (inactive),
COc1ccc(C(=O)C2CCCN(C(=O)c3cc(C)on3)C2)cc1F (stereo not given),-11.7% (inactive),
O=[N+]([O-])c1ccccc1/C=C/CN1CCC(O)CC1,4.7% (inactive),
Cc1cc(=O)[nH]c(SCc2cccc(F)c2)n1,-3.3% (inactive),

Structure (SMILES),inhibition (at 35 µM),"inhibition (confirmation repeats, at 20 µM)"
Cc1ccc(Cn2c(C)nc3c(c2=O)c2nc4ccccc4nc2n3Cc2ccco2)cc1,17.9% (inactive),
c1ccc(CSc2nnc(-c3ccco3)c(-c3ccco3)n2)cc1,74.8% (active),
C=CCNC(=S)/N=c1/ccccn1Cc1ccccc1,12.9% (inactive),
Cn1c(CCc2ccccc2)nnc1SCC(N)=O,-5.2% (inactive),
O=C1CCCC(O)=C1N=Nc1ccc2ncsc2c1,-16.7% (active),53.4%
O=C(NCc1cccc(C(F)(F)F)c1)c1cccc(S(=O)(=O)N2CCN(Cc3ccccc3)CC2)c1,-3.2% (inactive),
O=C1c2ccccc2S(=O)(=O)N1Cc1c(F)cccc1Cl,5.7% (inactive),
COc1cccc(C2Nc3cccc4cccc(c34)N2)c1,25.6% (active),72.2%
Cc1ccc(Nc2nc(Cl)c(C=O)s2)cc1,40.3% (inactive),44.5%
O=c1[nH]c(SCc2ccccc2)nnc1-c1ccccc1,62.5% (inactive),-3.1%
N#Cc1cccc(CN2CCC(=O)N([C@H](CO)c3ccccc3)CC2)c1,5.7% (inactive),
S=C(NCc1ccco1)Nc1ccc2c(c1)OCCO2,76.8% (active),58.4%
COc1ccccc1NC(=O)Nc1nnc(Cc2ccc(F)cc2)s1,-15% (inactive),
O=C(NCCCNCc1ccccc1)c1ccc(/C=N/O)nc1,-3.1% (inactive),
O=C(NCCCc1ccccc1)c1cc(COc2c(F)cccc2F)on1,-3.7% (inactive),
CCC1CCCCN1C(=O)CSc1nc2c(c(=O)n1C)SC(C)C2 (stereo not given),-9% (inactive),
O=C(Nc1cccnc1Cl)c1cc(-c2ccccc2O)on1,-6.2% (inactive),
COc1ccccc1NC(=O)C1CCN(C(=O)c2ccc(C(C)(C)C)cc2)CC1,10.3% (inactive),
NC(=O)c1c(Nc2nc3c(F)cccc3s2)sc2c1CCCC2,-15.3% (active),73.7%
O=C(NCc1ccccc1)C1CCN(C(=O)Cc2ccccc2)CC1,0% (inactive),
O=C(NCC(=O)N1CCN(c2ncc(C(F)(F)F)cc2Cl)CC1)c1ccc(Br)o1,3.4% (inactive),
Fc1cc(F)c2nc(N3CCOCC3)sc2c1,6.9% (inactive),
Cn1c2ccccc2c(=O)c2c(=O)n(Cc3ccco3)c(COc3ccccc3)nc21,1.9% (active),54.5%

# From PubChem BioAssay AID2014 (Sanford-Burnham Center for Chemical Genomics, 2009)
